Mtb bLac sens – beta-lactam sensitization of Mtb H37Rv; AID 434955; 0.27% of 330,000 active; M. tuberculosis H37Rv growth with meropenem, percent inhibition; inhibition, % at 25 µM; call rule not given here;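 further: growth measured after seven days incubation then overnight dye step; 0% = bacteria only wells and 100% = bacteria with antibiotic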
UGM FP inh – Mtb UDP-galactopyranose mutase inhibition | purified UGM, fluorescence polarization probe displacement | 0.06% of 320,000 active | AID 504406 | inhibition, % at 10 µM; in the data active means inhibition above about 10%, passing the limit was not always enough; inconclusive means no clear call, values can overlap the other calls
Mtb hypoxia rep – Mtb hypoxia fluorescent reporter inhibition | AID 1159583 | M. tuberculosis hypoxia-regulated fluorescent reporter, fluorescence | fluorescence inhibition, % (test concentration not listed) | 0.1% of 300,000 active; in the data active means fluorescence inhibition mostly above about 23%, no sharp cut-off; inactive means mostly below about 17%
DUSP3 inh – inhibitors of human VHR1 phosphatase (DUSP3). P51452. recombinant VHR phosphatase, pNPP absorbance. inhibition, % at 13.3 µM. 0.52% of 290,000 active. AID 1654; in the data active means inhibition above about 50%
Target sequence (P51452 whole entry, looked up): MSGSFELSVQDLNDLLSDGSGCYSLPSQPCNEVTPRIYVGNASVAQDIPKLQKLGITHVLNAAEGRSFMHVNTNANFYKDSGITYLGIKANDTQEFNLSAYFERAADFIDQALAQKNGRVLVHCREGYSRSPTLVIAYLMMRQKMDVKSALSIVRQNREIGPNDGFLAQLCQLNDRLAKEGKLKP
Rv3671c inh – inhibits the M. tuberculosis serine protease Rv3671c | P9WHR9 | inhibition, % at 5.96 µM | 0.048% of 320,000 active; in the data active means inhibition above about 38%;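 further: extracellular domain of Rv3671c used as enzyme; 0% = enzyme with DMSO and 100% = no enzyme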
Target sequence (P9WHR9 whole entry, looked up, the tested form may be a part): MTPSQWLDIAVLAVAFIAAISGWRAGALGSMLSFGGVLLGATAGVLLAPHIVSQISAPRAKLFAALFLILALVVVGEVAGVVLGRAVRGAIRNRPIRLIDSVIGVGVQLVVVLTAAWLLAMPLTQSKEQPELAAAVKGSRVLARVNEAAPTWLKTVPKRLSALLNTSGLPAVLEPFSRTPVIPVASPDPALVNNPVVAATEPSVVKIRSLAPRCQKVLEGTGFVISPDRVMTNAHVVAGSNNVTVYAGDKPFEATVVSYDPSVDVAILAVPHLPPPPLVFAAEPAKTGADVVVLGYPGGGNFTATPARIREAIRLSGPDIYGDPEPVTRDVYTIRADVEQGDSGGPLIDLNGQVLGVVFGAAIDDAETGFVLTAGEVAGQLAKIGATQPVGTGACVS
* hit, by the source's call; i = inactive; ? = inconclusive; . = not tested or not shown. Most compounds without a hit are left out; they make up all but 0.59% or so of the library.

SMILES | Mtb bLac sens | UGM FP inh | Mtb hypoxia rep | DUSP3 inh | Rv3671c inh
COc1ccc(CCNC(=O)c2cc3c(=O)n4ccccc4nc3n(Cc3ccco3)c2=N)cc1OC | 9 | -2 | 39* | 20 | 1
COc1ccc(CCNC(=O)c2ccccc2)cc1 | -6 | 6 | . | 9 | -8
COc1ccccc1NC(=O)C1C2C=CC(C2)C1C(=O)NCc1cccnc1 (stereo unspecified) | -7 | 4 | 19 | -4 | 4
CCNc1nc(NCC)nc(OCC(=O)O)n1 | -4 | 1 | 21 | 24 | 2
COc1cccc2c(=O)cn[nH]c12 | 1 | 11* | -8 | -5 | -9
Cc1ccc2nc(SC(C)C(=O)Nc3cccc([N+](=O)[O-])c3)[nH]c2c1 (stereo unspecified) | 14 | -1 | 1 | 24 | -10
COc1ccc(CCN(C)Cc2c(O)ccc3ccccc23)cc1OC | 3 | 1 | 0 | 58* | -2
Cc1csc(NC(=O)c2nc3nccc(C)n3n2)n1 | 4 | 0 | 4 | 21 | 7
O=C(CSc1nnnn1-c1ccccc1)N1CCCc2ccccc21 | -7 | -1 | . | 10 | 3
CCOC(=O)c1sc(NC(=O)C(C)Sc2nnc(N)s2)nc1C (stereo unspecified) | -4 | 1 | 21 | 3 | 2
Fc1ccc(-n2c(-c3ccc4ccccc4n3)n[nH]c2=S)cc1 | 0 | 0 | . | 26 | 5
CCOc1ccc(N2CC(O)=C(c3nc4ccccc4c(=O)[nH]3)C2=N)cc1 | -1 | 1 | 11 | 56* | -2
CCN1C(C#N)=C(C#N)N=C(C)CC1(C)C | -4 | -2 | 13 | 53* | 7
CN(/N=C/c1cccs1)c1cc(=O)n(C)c(=O)[nH]1 | -4 | -1 | . | 22 | -9
COc1cc(C2=NC(CO)(CO)CO2)cc(OC)c1OC | -7 | 1 | 15 | 58* | -2
COc1ccccc1NS(=O)(=O)c1ccc2c(c1)OCCO2 | . | . | -5 | 58* | .
CS(=O)(=O)N1CCc2cc(C(=O)N3CCN(c4cccc(Cl)c4)CC3)ccc21 | 4 | -3 | 10 | 18 | 5
CC(=O)Oc1cccc(N2C(=O)c3ccc(C(=O)O)cc3C2=O)c1 | -17 | 2 | -13 | -2 | -4
CN1/C(=C\C=C2/SC(=S)N(CC(=O)O)C2=O)C(C)(C)c2ccccc21 | 24 | -27 | 62* | 15 | i
O=C(C[n+]1cc(-c2ccc(F)cc2)n2c1CCC2)OCc1ccccc1 | -1 | 3 | -3 | -7 | -3
COc1ccccc1CN(C)C(=O)COC(=O)c1ccc(Cl)nc1 | 41 | -1 | 19 | . | 0
N/C(=N\OC(=O)Oc1ccccc1)c1ccc(Br)cc1 | -1 | 8 | . | 16 | -5
C=C(C)CSc1nc2c(c(=O)[nH]c(=O)n2C)n1Cc1ccccc1 | -5 | 4 | 1 | 18 | -6
CCC(=O)N1N=C2CC(C)(C)OCC2C1c1ccccc1 (stereo unspecified) | 2 | 1 | 16 | 51* | 2
O=S(=O)(NCCc1cn2ccccc2n1)c1ccc(-c2ccccc2)cc1 | -3 | 1 | -8 | 57* | -6
SMILES | Mtb bLac sens | UGM FP inh | Mtb hypoxia rep | DUSP3 inh | Rv3671c inh
Cc1cccc(NC(=O)CCC2CCN(C(=O)c3ccc(C)s3)CC2)c1 | 31 | 4 | -4 | 60* | -7
Cc1ccc(C(NC(=O)N2CCCCC2)=C(Cl)Cl)cc1F | 3 | -1 | -1 | 11 | 3
CCCCC(NC(=O)c1ccccc1)C(=O)OCC(=O)N1c2ccccc2Sc2ccccc21 (stereo unspecified) | 1 | -1 | -9 | 6 | -16
CC(=O)OC1OCCOC1NC(=S)Nc1ccc(C)cc1 (stereo unspecified) | 0 | -4 | 1 | 16 | 6
CCN(CC)S(=O)(=O)c1ccc(NC(=O)CSc2cccc[n+]2[O-])cc1 | 26 | -1 | 8 | 52* | -9
Cc1cc2[nH]c3c(c[n+](C)c4ccccc34)c2cc1C | 100 | -2 | 64* | 30 | -1
CCn1c(=N)n(CC(=O)C(C)(C)C)c2ccccc21 | 6 | 3 | 0 | -11 | -2
CCn1c(SCC(=O)NC(=O)NCc2ccco2)nc2sc(C)c(C)c2c1=O | -2 | 0 | 38* | -10 | -2
CSc1ccccc1NS(=O)(=O)c1ccc2c(c1)OCCO2 | 2 | -1 | 3 | -6 | 7
Nc1c(C(=O)Nc2ccccc2F)sc2nc(Cc3ccccc3)cc(C(F)(F)F)c12 | 3 | 26* | -3 | 15 | 6
Cc1cc(C)c2c(CC(=O)NN(C)C)coc2c1 | 8 | 3 | 0 | 53* | 1
OCC1(CCc2ccccc2)CCN(C/C=C/c2ccccc2)CC1 | -3 | 5 | 6 | 56* | -5
COc1ccc(CN(CC(=O)NCc2ccccc2)C(=O)CCC(=O)Nc2cc(C)ccn2)cc1 | -7 | 3 | 16 | 52* | -10
CCC1=Nc2cc(C(=O)NCCCN3CCOCC3)ccc2Sc2ccccc21 | -1 | -1 | 18 | 11 | -7
CC(=O)N1c2ccc(S(=O)(=O)N3CCCC3)cc2CC1C(=O)NCc1ccccc1F (stereo unspecified) | 6 | 0 | -3 | 56* | -12
CSCCC(NC(=O)NCc1ccccc1F)C(=O)O (stereo unspecified) | . | . | 9 | . | .
CCOc1ccc(S(=O)(=O)N2CCN(c3ncccn3)CC2)cc1 | -6 | -1 | 3 | 30 | 3
CCOC(=O)c1c(=O)n(O)c2ccc(OC)cc2[n+]1[O-] | -2 | 15* | 10 | 33 | -5
Cc1ccccc1C(=O)/C(C#N)=N/Nc1c(C)n(C)n(-c2ccccc2)c1=O | 2 | 0 | 3 | 51* | 2
COc1ccc(C(=O)Nc2ccnn2C2CCN(C3CCC3)CC2)cc1 | -2 | 2 | -4 | 52* | 1
Cn1c(-c2ccccc2)cc2c3no[n+]([O-])c3ccc21 | 100 | -3 | 47* | 21 | -1
CSc1ccc(C(=O)C2CCCN(C(=O)CCc3cnn(C)c3)C2)cc1 (stereo unspecified) | ? | 1 | 5 | 50* | -4
O=C(CSc1nnc(-c2ccco2)o1)NC(=O)Cc1ccccc1 | 0 | -3 | 8 | 22 | 4
Cn1ncc2c(=O)n(N=Cc3ccccc3)cnc21 | . | . | -1 | . | .
CC(=O)OCc1c(COC(C)=O)[n+](=O)c2ccccc2n1[O-] | -10 | 0 | 2 | -16 | 1
CCc1c(C)nc2ncnn2c1NCCc1ccc(OC)c(OC)c1 | -5 | -1 | 4 | 16 | 2
O=C(NCc1cccc(Cl)c1)c1ccc2nc[nH]c2c1 | -3 | 1 | -8 | 56* | 3
O=[N+]([O-])c1cc(Cl)cc(C=NNC(=S)Nc2ccc(S(=O)(=O)N3CCOCC3)cc2)c1O | . | . | 20 | . | .
CC1=CC=CC2=NC(=O)CC(C)(C(=O)N(CC(=O)NC3CCCC3)Cc3ccc(Cl)cc3)N12 (stereo unspecified) | -4 | -1 | -9 | 35 | 4

Compound activity (PubChem)
